# Test results as given in PubChem BioAssay (NCI).
# Where “and” joins values, the source holds several entries; their conditions need not be identical. Identical values can stand only once. The panel holds about 79,000 compounds, 15% with a hit somewhere; the sample as a whole holds those more often. A number with no mark means an inactive call. Calls of active or inactive are those of the source. No stated cut-off is given here; in the data, active means growth inhibition above about 70%; inactive means the rest.
# Experiment: NCI Yeast Anticancer Drug Screen. Data for the rad50EPP+ strain (AID 151);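 further: 0% = growth of vehicle-treated control cultures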
# Details: S. cerevisiae rad50 mutant strain, hits give high values
# Description: Growth inhibition of yeast strains with defined genetic alterations is measured as a screen for potential anti-cancer activity. Selected strains with alterations in DNA damage repair or cell cycle control were exposed to compounds and growth inhibition was measured relative to vehicle treated controls. The strain used in this assay is rad50EPP+
Compound,growth inhibition (at 1.2 µM),growth inhibition (at 3.7 µM),growth inhibition (at 11.0 µM),growth inhibition (at 33.0 µM),growth inhibition (at 100.0 µM)
C[Si](C)(C)Cc1ccccc1C(=O)O,-2%,1%,0%,4%,3%
CCOC(=O)C1=C(C)NC(C)=C(C(=O)OCC)C1c1cccc([N+](=O)[O-])c1,-54%,-78%,-91%,-93%,-103%
CN1CCN(c2ccc3nc(-c4ccc5nc(-c6ccc(O)cc6)[nH]c5c4)[nH]c3c2)CC1,-7%,-12%,83% (active),97% (active),97% (active)
CCN(CC)c1ccc(N=Nc2cc(S(=O)(=O)O)ccc2O)c(O)c1,8%,-8%,-19%,-23%,-46%
O=S(=O)(Oc1c(Cl)cc(Cl)cc1Cl)c1ccccc1,8%,23%,37%,71% (active),89% (active)
[Cl][Pt+2][Cl].[NH-]CC1(C[NH-])CCCCC1,-41%,-6%,96% (active),98% (active),98% (active)
COc1ccc2[nH]c3c(C)c4cc[n+](C)cc4c(C)c3c2c1,39% and 24%,64% and 62%,70% (active) and 73% (active),73% (active) and 82% (active),87% (active) and 89% (active)
N=c1oc2ccccc2cc1-c1nc2ccccc2[nH]1,30%,48%,58%,85% (active),91% (active)
